Assay results reported in PubChem BioAssay (NCI).
Values joined by “and” are separate entries in the source; they are usually repeats but may differ in a detail not shown here. Identical values can stand only once. The panel holds about 79,000 compounds, 15% with a hit somewhere; the sample as a whole holds those more often. Values without a mark were called inactive. Active and inactive are the calls of the source. Rule as the data show it: active = growth inhibition above about 70%; inactive = the rest.

Assay: NCI Yeast Anticancer Drug Screen. Data for the rad50 strain (AID 155);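 also: 0% = growth of vehicle-only cultures of the same strain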
Conditions: S. cerevisiae rad50 strain growth inhibition, stronger effect = higher value; at 50.0 µM unless noted
Outline: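 Cells are treated with compound, grown, and their growth is then scored against vehicle-only cultures of the same repair-deficient yeast strain.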
Compound CCOC(=O)c1cc(C(O)C(O)C(O)CO)oc1C (stereo not given) has a growth inhibition of 14.6%.
Compound CN=Nc1c(O)[nH]c2ccc(C)cc12 has a growth inhibition of -5.25%.
For O/N=C/c1ccc(O)cc1, the growth inhibition was -63.2%.
For CCCCCC=C(C(=O)OCC)C(=O)OCC, the growth inhibition was 22.9%.
In the case of O=C(O)CCC(=O)c1ccc(F)cc1, the growth inhibition was -20.6%.
In the case of C[C@H]1/C(=C/C(=O)OCCN(C)C)CC[C@H]2[C@H]1C(=O)C[C@H]1C(C)(C)[C@@H](O)CC[C@]21C, the growth inhibition was 1.2%.
Cc1cc(C)c([N+](=O)[O-])cc1N gave a growth inhibition of 20.9%.
Compound CC(=O)c1ccc2c(c1)NC(=O)CC(C)N2 (stereo not given) has a growth inhibition of 0.65%.
In the case of O=C(NCCCl)NC1C(O)OC(CO)C(O)C1O (stereo not given), the growth inhibition was 93.2% (active).
With NC(N)=N/N=C(\c1ccc(C(F)(F)F)cc1)c1ccc(Cl)c(Cl)c1 the growth inhibition was 99.5% (active).
Work on CCC(C)C(C#N)(CCN(CC)CC)c1ccccc1 (stereo not given) yielded a growth inhibition of 15.2%.
With COCc1ccccc1-n1nccc1S(C)=O (stereo not given) the growth inhibition was -10.9%.
Work on CC(=O)OC[C@H](O)[C@@]1(O)CC[C@H]2[C@@H]3CCC4=CC(=O)C=C[C@]4(C)[C@H]3[C@@H](O)C[C@@]21C yielded a growth inhibition of 33.2%.
In the case of NC(CSCCB(O)O)C(=O)O (stereo not given), the growth inhibition was -11.7%.
[N-]=[N+]=Nc1ccc2nc(N)nc(N)c2c1 showed a growth inhibition of -4.25%.
In the case of Cc1ccc(S(=O)(=O)c2ccccc2)cc1, the growth inhibition was -18.4% and 23.4%.
With Cc1cccc(Nc2nc(C)nc3[nH]cc(-c4ccccc4)c23)c1 the growth inhibition was -14.7%.
In the case of CCOC(=O)C(CCc1ccccc1)(NC(C)=O)C(=O)OCC, the growth inhibition was 10.4%.
COC(=O)CC(NC(=O)OCc1ccccc1)C(=O)NCC(=O)Oc1ccc([N+](=O)[O-])cc1 (stereo not given) showed a growth inhibition of 21.1%.
For C[N+](C)(C)CC1CCC/C1=N\OC(=O)c1ccccc1 (stereo not given), the growth inhibition was -17.8%.
Compound COc1ccc(C2=C(c3ccccc3)C(=O)C3(c4ccccc4)CC23c2ccc(OC)cc2)cc1 (stereo not given) has a growth inhibition of -1.25%.
For CC(C)(Nc1ccccc1)C(=O)OC(C)(C)C(=O)Nc1ccccc1, the growth inhibition was -7%.
For c1cc2c(cc1C1=NNC(c3ccc4c(c3)OCO4)=NN1)OCO2, the growth inhibition was -13.3%.
Compound Nc1ccc2ncc(Nc3ccc(F)cc3)nc2c1 has a growth inhibition of 37.7%.
For COc1cc(OC)c(C2SCC(=O)N2c2nnc(C(F)(F)F)s2)cc1OC (stereo not given), the growth inhibition was 9.9%.
COc1ccc2ncccc2c1[N+](=O)[O-] gave a growth inhibition of -5.55%.
For CC(=O)c1cccc(NC(=O)Oc2cc(=O)oc3ccccc23)c1, the growth inhibition was 5.75%.
O=C1C(=O)c2ccccc2C(O)=C1C1CCCCC1 gave a growth inhibition of 44.4%.
COc1ccccc1C(=O)N/N=C/c1cccc([N+](=O)[O-])c1 showed a growth inhibition of -2.15%.
With C=C(c1ccccc1)C1ON(C)CCc2cc(OC)c(OC)cc21 (stereo not given) the growth inhibition was 3.65%.
In the case of CC(=O)Nc1cccc(Br)c1, the growth inhibition was -18.1%.
With CC(=O)C12C[C@](C#N)(N3CCCCCC3)C1C=Cc1ccccc12 (stereo not given in full) the growth inhibition was -56%.
CCOC(=O)O/C(=C\c1ccc(OC)cc1)c1c(OC(=O)OCC)n(C(=O)OCC)c2ccccc12 showed a growth inhibition of -13.1%.
CC/C=C/C(CC)(C(=O)OCC)C(=O)OCC gave a growth inhibition of 5.45%.
CCCCCCC(=O)OCC(=O)c1ccc(Br)cc1 gave a growth inhibition of 2.85%.
CCC(C)(CC)c1ccc(C)cc1OC showed a growth inhibition of -4.9%.
COCCN=Cc1ccc(N(C)C)cc1 showed a growth inhibition of 4.35%.
O=C(C1=CCCCC1)c1ccc(-c2ccccc2)cc1 gave a growth inhibition of -4.25%.
CCOC(=O)CCC(NC(=O)OCc1ccccc1)C(=O)NNC(=O)OC(C)(C)C (stereo not given) showed a growth inhibition of 30.1%.
CC(=O)[CH-]C(=O)c1ccccc1.CC(=O)[CH-]C(=O)c1ccccc1.CC1(C)OCC(C2OC3OC(C)(C)OC3C2[O-])O1.CC1(C)OCC(C2OC3OC(C)(C)OC3C2[O-])O1.[Ti+4] (stereo not given) showed a growth inhibition of 29.9%.
